Among all 64,000 compounds or so, fewer than 10 were called active. A selection follows. Unmarked numbers belong to inactive results.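 How the source made its calls: active means activation factor of at least 2 at 20 µM, relative to controls; inactive means the rest.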
target: Alkaline phosphatase, tissue-nonspecific isozyme (Homo sapiens) (UniProt P05186); experiment: stimulation of alkaline phosphatase TNAP activity – biochemical, luminescent, intermediate phosphate acceptor level, primary screen (AID 813); settings: purified TNAP, CDP-star luminescence, 100 mM DEA, 30 min; at 20 µM; stronger effect = higher value; scale: 0 levamisole-inhibited, 1 vehicle-only enzyme
Sequence (P05186 whole entry, looked up): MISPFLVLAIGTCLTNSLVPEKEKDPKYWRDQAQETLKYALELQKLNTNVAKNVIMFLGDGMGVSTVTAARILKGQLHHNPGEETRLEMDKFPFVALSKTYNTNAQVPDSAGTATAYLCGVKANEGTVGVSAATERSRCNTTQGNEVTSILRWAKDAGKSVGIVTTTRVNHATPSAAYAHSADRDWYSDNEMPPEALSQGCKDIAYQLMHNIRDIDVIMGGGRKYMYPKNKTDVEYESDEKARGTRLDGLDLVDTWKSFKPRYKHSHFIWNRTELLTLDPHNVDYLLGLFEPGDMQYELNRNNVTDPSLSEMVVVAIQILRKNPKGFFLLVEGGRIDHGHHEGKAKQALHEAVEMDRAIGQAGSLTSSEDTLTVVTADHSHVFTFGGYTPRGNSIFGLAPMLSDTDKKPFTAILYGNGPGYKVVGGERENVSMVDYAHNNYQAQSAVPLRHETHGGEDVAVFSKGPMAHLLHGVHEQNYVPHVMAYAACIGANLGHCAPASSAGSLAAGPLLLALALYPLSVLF

| SMILES | activation factor |
| --- | --- |
| COc1cc(OC)c(C(=O)NC2CC(C)(C)NC(C)(C)C2)cc1OC | 1 |
| NC(=O)CSc1c[nH]c2ccccc12 | 0.9 |
| CC(C)c1cc(C(=O)O)on1 | 1 |
| CC(=O)Nc1cccc2c1[n+]([O-])c(C)c(C)[n+]2[O-] | 1 |
| O=C(C1CCCO1)N(Cc1ccccc1)c1ccccc1 (stereo not drawn) | 0.9 |
| O=C(CSC1=Nc2ccccc2C2=NC(c3ccccc3)C(=O)N12)NCC1CCCO1 (stereo not drawn) | 0.9 |
| COc1ccc(N2C(=O)C3CCCN3C2c2cc(OC)c(OC)cc2OC)cc1 (stereo not drawn) | 0.9 |
| O=C(OCCO)c1cc(Cl)c(C(=O)OCCO)cc1Cl | 0.9 |
| CN(C)/C=C1/C(=O)Nc2ccccc21 | 0.9 |
| O=C1C(C=NCC2CCCO2)=C(O)c2ccccc21 (stereo not drawn) | 1 |
| COc1ccc(-n2c(SCC(=O)Nc3ccc4c(c3)OCO4)nnc2C(C)N2CCCCC2)cc1 (stereo not drawn) | 1 |
| COc1ccccc1N1CCN(Cc2ccc(OC)c3ccccc23)CC1 | 0.9 |
| Cc1ccc(S(=O)(=O)NCC(=O)N(CC(=O)NC2CCCCC2)Cc2ccco2)cc1 | 0.9 |
| COc1ccc(S(=O)(=O)N2CCCC(C(=O)N3CCN(C)CC3)C2)cc1C (stereo not drawn) | 1 |
| CSc1nc(O)c(Cc2ccccc2)c(=O)[nH]1 | 1 |
| CC(=O)NCC(=O)N(C)C(C(=O)Nc1ccc2c(c1)OCCO2)c1ccccc1 (stereo not drawn) | 1 |
| CCOc1cc(C)c(Cl)cc1S(=O)(=O)n1nnc2ccccc21 | 0.9 |
| Cc1ncn(C23CC4CC(CC(O)(C4)C2)C3)n1 | 1 |
| O=C(CSc1nnc(-c2cccs2)n1Cc1ccco1)c1ccc2c(c1)OCO2 | 0.9 |
| Cc1ccc(S(=O)(=O)NCc2csc(C)n2)c(C)c1 | 0.9 |
| O=c1cccc(-c2ccc(Br)cc2)o1 | 0.9 |
| CC(C)(CNCC(O)c1ccccc1)N1CCOCC1 (stereo not drawn) | 0.9 |
| CC(=O)N1CCc2cc(S(=O)(=O)Nc3ccccc3N3CCN(C)CC3)ccc21 | 1 |
| CC/C(=N\O)C(C)(C)/[N+]([O-])=C/c1ccc(Br)cc1 | 0.9 |
| Cc1ccc(S(=O)(=O)NCC(=O)OCC(=O)N2CCc3ccccc32)cc1 | 0.8 |
| C=CCn1c(C2CC(=O)N(c3ccc(C)cc3)C2)nc2ccccc21 (stereo not drawn) | 0.9 |
| Cc1cc(N2CCCC2=O)cc(C)c1S(N)(=O)=O | 0.9 |
| COC(=O)COc1ccc2oc(=O)cc(C)c2c1 | 1 |

Source: PubChem BioAssay AID813 (Sanford-Burnham Center for Chemical Genomics, 2007)
